Inconclusive results are not listed. Active and inactive are the calls of the source. Rule for the calls, unless noted: active = hit-call score of the fitted dose curve at least 0.9, where 1 is the maximum; inconclusive = response in the unintended direction; inactive = score below 0.9.
Assays:
[1] = read-out: Transforming Growth Factor (TGFA), TGFA (gene 7039); test: LTEA_HepaRG_TGFA: Life Technologies and Expression Analysis (LTEA) Assay for Transforming Growth Factor (TGFA) using HepaRG (AID 2283532; active = hit-call score of the fitted dose curve at least 0.9, where 1 is the maximum; inactive = score below 0.9); details: mRNA level, 48 h; actives raise or lower the signal
How it was run: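 TGFA transcript quantified by qRT-PCR (Fluidigm arrays) against three housekeeping genes, after 48 hours chemical treatment of HepaRG cells. Top concentration 100 uM with half-log dilutions, 8 points, duplicates, 0.5% DMSO.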

[2] = read-out: Transforming Growth Factor (TGFB1), TGFB1 (gene 7040); test: LTEA_HepaRG_TGFB1: Life Technologies and Expression Analysis (LTEA) Assay for Transforming Growth Factor (TGFB1) Transporter using HepaRG (AID 2283533; active = hit-call score of the fitted dose curve at least 0.9, where 1 is the maximum; inactive = score below 0.9); details: mRNA level, 48 h; actives raise or lower the signal
How it was run: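 HepaRG, 48 h post-plating, switched to serum-free induction medium; chemicals 100 uM top, half-log, 8 pts, 0.5% DMSO, dup; 48 h exposure; RNA → Fluidigm TaqMan qRT-PCR; norm ACTB/GAPDH/POLR2A; bidirectional fit vs DMSO.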

[3] = read-out: TIMP1, TIMP1 (gene 7076); test: LTEA_HepaRG_TIMP1: Life Technologies and Expression Analysis (LTEA) Assay for TIMP1 using HepaRG (AID 2283534; active = hit-call score of the fitted dose curve at least 0.9, where 1 is the maximum; inactive = score below 0.9); details: mRNA level, 48 h; actives raise or lower the signal
How it was run: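 Readout is TIMP1 mRNA level measured by qRT-PCR and normalized to three housekeeping genes. Human HepaRG cells were treated for 48 h in duplicate at eight concentrations up to 100 uM (0.5% DMSO); gain or loss fitted against DMSO.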

[4] = read-out: Tumor necrosis factor receptor 1 (TNFRSF1A), TNFRSF1A (gene 7132); test: LTEA_HepaRG_TNFRSF1A: Life Technologies and Expression Analysis (LTEA) Assay for Tumor necrosis factor receptor 1 (TNFRSF1A) using HepaRG (AID 2283535; active = hit-call score of the fitted dose curve at least 0.9, where 1 is the maximum; inactive = score below 0.9); details: mRNA level, 48 h; actives raise or lower the signal
How it was run: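 Read-out is TNFRSF1A transcript level by TaqMan qRT-PCR, normalized to three housekeeping genes, scored as gain or loss of signal versus 0.5% DMSO. Human HepaRG cells received test chemicals for 48 h at up to 100 uM (half-log series).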

[5] = read-out: Thyroid Hormone Responsive (THRSP), THRSP (gene 7069); test: LTEA_HepaRG_THRSP: Life Technologies and Expression Analysis (LTEA) Assay for Thyroid Hormone Responsive (THRSP) using HepaRG (AID 2283536; active = hit-call score of the fitted dose curve at least 0.9, where 1 is the maximum; inactive = score below 0.9); details: mRNA level, 48 h; actives raise or lower the signal
How it was run: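 THRSP transcript quantified by Fluidigm qRT-PCR against three housekeeping genes after 48 h chemical exposure of HepaRG cells in serum-free induction medium; eight-point half-log series, top 100 uM, 0.5% DMSO vehicle, duplicate wells.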

[6] = read-out: Cellular tumor antigen p53 (Homo sapiens) (UniProt P04637); test: LTEA_HepaRG_TP53: Life Technologies and Expression Analysis (LTEA) Assay for Tumor Protein P53 (TP53) using HepaRG (AID 2283537; active = hit-call score of the fitted dose curve at least 0.9, where 1 is the maximum; inactive = score below 0.9); details: mRNA level, 48 h; actives raise or lower the signal
How it was run: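 Differentiated HepaRG cells in serum-free induction medium exposed 48 h in duplicate to 8 half-log concentrations, top 100 uM, 0.5% DMSO. TP53 mRNA by TaqMan qRT-PCR (Fluidigm), normalized to ACTB, GAPDH, POLR2A; fitted bidirectionally versus DMSO.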

[7] = read-out: UDP glucuronosyltransferase (UGT1A1), UGT1A1 (gene 54658); test: LTEA_HepaRG_UGT1A1: Life Technologies and Expression Analysis (LTEA) Assay for UDP glucuronosyltransferase (UGT1A1) using HepaRG (AID 2283538; active = hit-call score of the fitted dose curve at least 0.9, where 1 is the maximum; inactive = score below 0.9); details: mRNA level, 48 h; actives raise or lower the signal
How it was run: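 UGT1A1 transcript level, measured by qRT-PCR with three housekeeping genes for normalization, after 48 h treatment of human HepaRG cells (0.5% DMSO, duplicates, up to 100 uM, half-log steps, 8 points). Curves fit both directions against DMSO baseline.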

[8] = read-out: UDP glucuronosyltransferase (UGT1A6), UGT1A6 (gene 54578); test: LTEA_HepaRG_UGT1A6: Life Technologies and Expression Analysis (LTEA) Assay for UDP glucuronosyltransferase (UGT1A6) using HepaRG (AID 2283539; active = hit-call score of the fitted dose curve at least 0.9, where 1 is the maximum; inactive = score below 0.9); details: mRNA level, 48 h; actives raise or lower the signal
How it was run: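 HepaRG, 48 h post-plating switch to serum-free induction medium; chemical 48 h, 100 uM top, half-log x8, duplicate, 0.5% DMSO. Phenobarbital 1mM induction control. UGT1A6 mRNA by TaqMan qRT-PCR; gain/loss fit vs DMSO.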

[9] = read-out: X-box binding protein 1 (XBP1), XBP1 (gene 7494); test: LTEA_HepaRG_XBP1: Life Technologies and Expression Analysis (LTEA) Assay for X-box binding protein 1 (XBP1) using HepaRG (AID 2283540; active = hit-call score of the fitted dose curve at least 0.9, where 1 is the maximum; inactive = score below 0.9); details: mRNA level, 48 h; actives raise or lower the signal
How it was run: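 Transcript levels of XBP1, measured by qRT-PCR and normalised to three housekeeping genes, were fitted bidirectionally relative to 0.5% DMSO controls. Human HepaRG cells received eight-point half-log dilutions from 100 uM for 48 h.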

[10] = LTEA_HepaRG_LDH_cytotoxicity: Cytotoxicity Assessment in the Life Technologies and Expression Analysis (LTEA) Assay (AID 2283563);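 for AC50: LDH activity released into spent culture medium as a marker of cell death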
How it was run: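 Cells were thawed and plated for 48 h. Medium was then replaced with serum-free induction medium. Chemicals (8 half-log points, maximum 100 uM, 0.5% DMSO) were added in duplicate for 48 h, after which spent medium was assayed for LDH.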

[11] = TOX21_p53_BLA_p2_viability: Viability Assessment in the Tox21 HCT-116 p53 Agonism Beta-lactamase Assay, Phase 2 (AID 2283591);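 note: compound exposure lasted 16 h at 37 °C; actives lower the ATP signal meaning cytotoxicity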
How it was run: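 Cytotoxicity readout: CellTiter-Glo ATP luminescence, 30 min at room temperature, after the beta-lactamase read. Cells were HCT116 exposed 16 h at 37C to compounds pin-transferred at 217-fold dilution from DMSO stocks.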

[12] = target: Cellular tumor antigen p53 (Homo sapiens) (UniProt P04637); test: TOX21_p53_BLA_p2_ratio: Tox21 HCT-116 p53 Agonism Beta-lactamase Assay, Ratio, Phase 2 (AID 2283592)
Cellular tumor antigen p53 (Homo sapiens), sequence (P04637 whole entry, looked up): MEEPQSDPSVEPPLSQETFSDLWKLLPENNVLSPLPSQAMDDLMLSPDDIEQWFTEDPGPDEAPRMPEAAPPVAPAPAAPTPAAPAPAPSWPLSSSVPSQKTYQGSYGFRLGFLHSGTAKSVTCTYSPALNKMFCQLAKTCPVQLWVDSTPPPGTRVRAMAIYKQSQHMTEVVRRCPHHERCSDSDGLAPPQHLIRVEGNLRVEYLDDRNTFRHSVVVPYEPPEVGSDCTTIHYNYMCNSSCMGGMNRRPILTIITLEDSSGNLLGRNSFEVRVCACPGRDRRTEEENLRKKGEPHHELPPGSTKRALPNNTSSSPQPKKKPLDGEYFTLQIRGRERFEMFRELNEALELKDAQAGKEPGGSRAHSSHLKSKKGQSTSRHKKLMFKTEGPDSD
How it was run: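 Plated HCT116 p53-bla cells (4000/well) received compound after 5 h, then 16 h at 37C/5% CO2. CCF4-AM added, 2 h RT. Ratio of 460 to 530 nm emission taken as the p53 reporter signal.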

[13] = target: Cellular tumor antigen p53 (Homo sapiens) (UniProt P04637); test: TOX21_p53_BLA_p3_ratio: Tox21 HCT-116 p53 Agonism Beta-lactamase Assay, Ratio, Phase 3 (AID 2283596)
How it was run: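 Cells were seeded at 4000/well, rested 5 h at 37C, then dosed with DMSO compound solutions (217-fold dilution) for 16 h. CCF4-AM substrate was loaded for 2 h at room temperature, and the 460/530 nm emission ratio was fitted for gain of signal versus DMSO.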

[14] = TOX21_p53_BLA_p4_viability: Viability Assessment in the Tox21 HCT-116 p53 Agonism Beta-lactamase Assay, Phase 4 (AID 2283597);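 note: hits lower the luminescence signal meaning cytotoxicity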
How it was run: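 Readout: ATP luminescence (CellTiter-Glo), measured 30 min after reagent addition at RT. The reagent followed a 2 h CCF4-AM incubation, and the cells had been exposed to compound for 16 h at 37C.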

[15] = target: Cellular tumor antigen p53 (Homo sapiens) (UniProt P04637); test: TOX21_p53_BLA_p5_ratio: Tox21 HCT-116 p53 Agonism Beta-lactamase Assay, Ratio, Phase 5 (AID 2283599)
How it was run: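 Beta-lactamase reporter ratio (blue 460 nm over green 530 nm, 405 nm excitation) after 2 h CCF4-AM loading, in HCT-116 cells exposed 16 h at 37 C to compounds pinned at 217-fold dilution. Increases relative to DMSO baseline scored.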

[16] = TOX21_p53_BLA_p5_viability: Viability Assessment in the Tox21 HCT-116 p53 Agonism Beta-lactamase Assay, Phase 5 (AID 2283600)
How it was run: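 Workflow: seed 4000 cells per well, wait 5 h, add compounds (DMSO, 217-fold dilution), incubate 16 h, load CCF4-AM 2 h, add CellTiter-Glo, read luminescence after 30 min.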

[17] = Tanguay_ZF_120hpf_MORT_legacy: (Legacy) Oregon State University Tanguay Lab 120 Hour Post-fertilization zebrafish Assay for Mortality (AID 2283633);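 for AC50: fitted as increase in binary mortality versus DMSO negative control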
How it was run: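 5D WT zebrafish, chorion removed 4 hpf; 1 embryo/well from 6 hpf; static exposure to 120 hpf, 28C, dark, sealed. Final DMSO 0.64%. Readout: binary mortality, brightfield, 24 + 120 hpf; DMSO as negative control.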

[18] = ATG_XTT_Cytotoxicity: Cytotoxicity Assessment in the Attagene TRANS-FACTORIAL HepG2 Assay (AID 2283584)
How it was run: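 Cells: human HepG2, transiently transfected with MRTU reporter constructs. Exposure 24 h. Readout: XTT, cell number. Baseline/neg ctrl DMSO; loss-of-signal scored.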

[19] = TOX21_p53_BLA_p3_viability: Viability Assessment in the Tox21 HCT-116 p53 Agonism Beta-lactamase Assay, Phase 3 (AID 2283593);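 note: cells exposed to compound for 16 h before reading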
How it was run: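 Cellular ATP was quantified by CellTiter-Glo luminescence, read after 30 min at room temperature. Beforehand, HCT116 cells (4000/well) received compound 5 h post-seeding, 217-fold diluted from DMSO, then incubated 16 h at 37C.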

Measured: AC50

CN(C[C@@H](CC[N+]12CCC(C3CCCCC3)(CC1)CC2)c1ccc(Cl)c(Cl)c1)C(=O)c1cc(C(F)(F)F)cc(C(F)(F)F)c1
inactive: [4] | [6] | [9]
active: [1] 50 µM | [2] 12.3 µM | [3] 68.7 µM | [5] 4.72 µM | [7] 6.65 µM | [8] 1.66 µM | [10] 26.6 µM | [11] 25.9 µM | [12] 64.8 µM | [13] 87 µM | [14] 14.8 µM | [15] 77.8 µM | [16] 46.8 µM | [17] 25.5 µM

Cc1oc2c(NC(=O)c3c(Cl)cccc3Cl)cccc2c1C(C)(C)O
active: [2] 50 µM | [5] 86.8 µM | [6] 82.1 µM | [7] 50 µM | [8] 46.9 µM | [9] 11.3 µM | [17] 26 µM
inactive: [1] | [3] | [4] | [18] | [11] | [12] | [13] | [14] | [15] | [16]

COc1ccc2cc(S(=O)(=O)N[C@H](CC(=O)N[C@H](Cc3ccc(CN4[C@H](C)CCC[C@@H]4C)cc3)C(=O)N(C)C(C)C)c3ccc4c(c3)OCO4)ccc2c1
active: [1] 25.3 µM | [2] 12.8 µM | [3] 30.8 µM | [4] 21.2 µM | [6] 24.1 µM | [7] 26 µM | [8] 23.2 µM | [10] 20.7 µM | [11] 74.2 µM | [12] 70.3 µM | [19] 84.8 µM | [14] 60.6 µM | [15] 71.9 µM | [16] 56.7 µM
inactive: [5] | [9] | [13] | [17]

Oc1ccccc1
inactive: [1] | [2] | [3] | [4] | [5] | [6] | [7] | [8] | [9] | [10] | [11] | [12] | [13] | [14] | [15] | [16] | [17]

CCCC(=O)OCCC(C)C
inactive: [1] | [2] | [3] | [4] | [5] | [6] | [7] | [8] | [9] | [10] | [12] | [13] | [14] | [15] | [16] | [17]

Cc1ncc(CO)c(CO)c1O
inactive: [1] | [2] | [3] | [4] | [5] | [6] | [7] | [8] | [9] | [18] | [11] | [12] | [19] | [13] | [14] | [15] | [16] | [17]

Cc1occc1C(=O)Nc1ccc(C(=O)N2CCC(F)(F)/C(=C\C(=O)N3CCC(N4CCCCC4)CC3)c3ccccc32)cc1
inactive: [1] | [2] | [3] | [4] | [5] | [6] | [8] | [9] | [11] | [12] | [13] | [15] | [16] | [17]
active: [7] 54.3 µM | [10] 49.6 µM

C[C@]12CC[C@@H]3c4ccc(O)cc4CC[C@H]3[C@@H]1CCC2=O
active: [7] 5.13 µM
inactive: [1] | [2] | [3] | [4] | [5] | [8] | [9] | [10] | [18] | [12] | [17]

Reference: PubChem BioAssay (EPA / NIEHS)
